Source: PubChem BioAssay (NCATS)
Records with an inconclusive call do not appear. Entries that show only a call come without a potency. Calls of active or inactive are those of the source. The call rests on the fitted dose curve; in most records, active means well fitted inhibition curve with a large enough effect; inconclusive means small, poorly fitted or top-dose-only effect; inactive means flat fitted curve, though single readings scatter.

Target: Phospholipid hydroperoxide glutathione peroxidase GPX4 (Homo sapiens) (UniProt P36969)
Experiment: Primary qHTS Assay for Inhibitors of Recombinant Selenoprotein Glutathione Peroxidase 4 (GPX4) (AID 1845192); further: nearly all actives have a fitted effect of over 65% in size
Conditions: recombinant GPX4, GR-coupled NADPH fluorescence, 15 min; series mostly up to 50 µM
How it was run: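 Steps: GPX4 plus compound, 30 min RT; add GR/GSH/NADPH master mix; start with cumene hydroperoxide; read 340/450 nm fluorescence at 0 and 15 min. Finals were 200 nM GPX4, 1 mM GSH, 0.5 mM CHP, 0.5 mM NADPH, 100 nM GR.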

Sequence of Phospholipid hydroperoxide glutathione peroxidase GPX4 (Homo sapiens) (P36969 whole entry, looked up): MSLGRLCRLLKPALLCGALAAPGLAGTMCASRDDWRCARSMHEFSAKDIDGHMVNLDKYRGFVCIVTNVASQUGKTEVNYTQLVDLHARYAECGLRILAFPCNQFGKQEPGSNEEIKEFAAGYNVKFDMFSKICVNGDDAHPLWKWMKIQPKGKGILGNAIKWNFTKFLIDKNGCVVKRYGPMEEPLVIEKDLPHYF

Structure (SMILES) | Potency
CC(=O)NCCc1c[nH]c2ccc(O)cc12 | inactive
CC(C)Cn1c(=O)n(C)c(=O)c2[nH]cnc21 | inactive
Cn1ccnc1 | inactive
CCN(c1nc(N)c(C(=O)N=C(N)N)nc1Cl)C(C)C | inactive
COc1cc(C(O)CO)ccc1O (stereo not given) | inactive
O=c1oc(Cl)c(Cl)c2ccccc12 | inactive
Cc1cc2c(cc1Cl)N(C(=O)Nc1ccnc3ccccc13)CC2 | inactive
NC1CONC1=O (stereo not given) | inactive
CNc1cc(NS(=O)(=O)c2ccc(N)cc2)nc(NC)n1 | inactive
Nc1ccc(N2C(=O)c3ccccc3C2=O)c(Cl)c1 | inactive
CCCCCC(O)CCCC(=O)O (stereo not given) | inactive
N=C(N)c1ccc(N)cc1 | inactive
CC(=O)O[C@H]1Cc2ccccc2N(C(N)=O)c2ccccc21 | inactive
CC(N)=O | inactive
NCC(O)(CS(=O)(=O)O)c1ccc(Cl)cc1 (stereo not given) | inactive
N#C/C(=C\c1ccc(O)c(O)c1)C(=O)NCCc1ccccc1 | inactive
CCCCCCCCCC(=O)NC(CN1CCOCC1)[C@H](O)c1ccccc1 (stereo not given in full) | inactive
N[C@H](C(=O)O)[C@H](O)C(=O)O | inactive
Clc1nccc2c1ccc1ccccc12 | inactive
Cc1cccc(C)c1OCC(N)C(C)C (stereo not given) | inactive
C=C1C[C@@]23CC[C@H]4[C@@](C)(CCC[C@@]4(C)C(=O)O)[C@@H]2CC[C@]1(O)C3 | inactive
COc1cc(CC(=O)O)ccc1O | inactive
NC[C@@H]1O[C@H](c2ccccc2)Cc2c1ccc(O)c2O | inactive
CC1=C(C(=O)O)N2C(=O)[C@@H](NC(=O)C(N)C3=CCC=CC3)[C@H]2SC1 (stereo not given in full) | inactive
COc1ccc(CCN(C)CCc2ccc(OC)c(OC)c2)cc1OC | inactive
CCCn1c(=O)c2[nH]c(C3CCCC3)nc2n(CCC)c1=O | inactive
O=C(c1ccc2c(c1)OCCO2)N1CCCCC1 | inactive
C#CC(N)CCC(=O)O (stereo not given) | inactive
NC1C=CC=C(C(=O)O)C1 (stereo not given) | inactive
COC(=O)[C@H](NC(=O)c1cc(-c2ccccc2)nc2ccccc12)c1ccccc1 | inactive
